In PubChem BioAssay AID1159580 (chemical genetic matrix, 2015):
Out of some 5,500 compounds screened, about 2,000 (36%) were called active. Roughly 18% stayed inconclusive and do not appear here. Some of the results follow. Values without a mark were called inactive. Rule as the data show it: active = normalized growth mostly below about 0.91 (no sharp cut-off); inconclusive = no clear call, values can overlap the other calls; inactive = mostly above about 0.92.

Assay: chemical genetic growth profiling, strain panel (AID 1159580);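 also: tested at 20 µM; growth read once vehicle control cultures reached saturation at 30 °C; 1 = growth at the plate median or of vehicle wells; lower values mean less growth of the strain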
Conditions: S. cerevisiae deletion strains, growth OD
[1] = locus YAL040C, strain CLN3, hits give low values
[2] = locus YCL061C, strain MRC1 (second series), hits give low values
[3] = locus YDR363W, strain ESC2, hits give low values
[4] = locus YER002W, strain NOP16, hits give low values
[5] = locus YGR229C, strain SMI1, hits give low values
[6] = locus YJR075W, strain HOC1, hits give low values
[7] = locus YMR263W, strain SAP30, hits give low values
[8] = locus YMR307W, strain GAS1, hits give low values
[9] = locus YNL128W, strain TEP1, hits give low values
[10] = locus YNL153C, strain GIM3, hits give low values
[11] = locus YNL175C, strain NOP13, hits give low values
[12] = locus YNL197C, strain WHI3, hits give low values
[13] = locus YNL224C, strain SQS1, hits give low values
[14] = locus YOR083W, strain WHI5 (second series), hits give low values
[15] = locus YPL055C, strain LGE1, hits give low values
[16] = locus YPL241C, strain CIN2, hits give low values

## C[C@@H](NCCc1ccc(O)cc1)[C@@H](O)c1ccc(O)cc1
[1]
  normalized growth: 0.986
[2]
  normalized growth: 0.989
Locus YDR150W, strain NUM1, hits give low values
  normalized growth: 1.01
[3]
  normalized growth: 0.991
[4]
  normalized growth: 0.992
[5]
  normalized growth: 0.99
[6]
  normalized growth: 0.993
[7]
  normalized growth: 0.986
[8]
  normalized growth: 1.02
[9]
  normalized growth: 0.994
[10]
  normalized growth: 1.03
[11]
  normalized growth: 0.999
[12]
  normalized growth: 0.992
[13]
  normalized growth: 0.991
Locus YNL322C, strain KRE1, hits give low values
  normalized growth: 0.974
[14]
  normalized growth: 1
[15]
  normalized growth: 0.995

## CC(=O)NCCc1ccc(O)c(O)c1
Locus YAL013W, strain DEP1, hits give low values
  normalized growth: 1.03
[1]
  normalized growth: 1.01
[3]
  normalized growth: 1.05
[4]
  normalized growth: 1
[6]
  normalized growth: 1.02
[9]
  normalized growth: 0.999
[10]
  normalized growth: 0.986
[11]
  normalized growth: 1.01
[12]
  normalized growth: 1.01
[13]
  normalized growth: 0.998
[14]
  normalized growth: 1.02
[16]
  normalized growth: 1.01

## CC(CCc1ccc(O)cc1)NCCc1ccc(O)c(O)c1 (centres undefined)
[1]
  normalized growth: 1.01
[2]
  normalized growth: 0.812 (active)
[3]
  normalized growth: 0.969
[4]
  normalized growth: 0.993
[5]
  normalized growth: 0.708 (active)
[7]
  normalized growth: 1.01
[8]
  normalized growth: 0.947
[9]
  normalized growth: 1.01
[10]
  normalized growth: 0.944
[11]
  normalized growth: 1.01
[12]
  normalized growth: 1.03
[13]
  normalized growth: 1.02
[14]
  normalized growth: 0.98
[15]
  normalized growth: 0.756 (active)
[16]
  normalized growth: 0.927 (active)
